# How the values were obtained:
# Experiment in all cases: DAPPL (digital affinity profiling via proximity ligation, sequencing); 10 mM Tris-HCl pH 7.5, 50 mM NaCl, 1 mM DTT, 4% glycerol, room temperature, 30 min; GST-TFs on glutathione beads, 16-mer random dsDNA library, 0.1% formaldehyde crosslink after washing; high values mean tight binding
# FEV = target: T1, FEV (Homo sapiens, UniProt Q99581 1-238); conditions: protein: recombinant; tags: N-terminal GST; dsDNA, one strand shown
# T1 sequence: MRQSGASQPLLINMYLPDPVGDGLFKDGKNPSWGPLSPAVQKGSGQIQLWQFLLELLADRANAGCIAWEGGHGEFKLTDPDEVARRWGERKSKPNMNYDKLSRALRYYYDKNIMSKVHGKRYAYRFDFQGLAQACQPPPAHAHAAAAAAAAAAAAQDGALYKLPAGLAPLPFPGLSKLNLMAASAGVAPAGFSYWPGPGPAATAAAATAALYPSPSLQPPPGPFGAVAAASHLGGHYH
# How it was run: (§1)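 Beads coated with glutathione captured GST-fused human transcription factors that had been expressed in yeast, and the factors were then given DNA barcodes and pooled with a tag-only sample. The pools were incubated with 200 nmole of a random double-stranded 16-mer DNA library in Tris/NaCl/DTT/glycerol buffer for 30 min at room temperature, washed, crosslinked with 0.1% formaldehyde and proximity-ligated with BsaI/T4 ligase at 37 °C for 1 h. PCR amplification and Illumina NextSeq500 sequencing came last. Binding signal is each hexamer's read frequency for a factor divided by its frequency for the tag-only sample.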
# ETV5 = ETV5 (Homo sapiens, UniProt P41161 1-510); conditions: protein: recombinant; tags: N-terminal GST; dsDNA, one strand shown
# How it was run: as §1
# HSF1 = HSF1 (Homo sapiens, UniProt Q00613 1-529); conditions: protein: recombinant; tags: N-terminal GST; chain copies: 3; dsDNA, one strand shown
# How it was run: as §1
# SPIC = target: T2, SPIC (Homo sapiens, UniProt Q8N5J4 1-248); conditions: protein: recombinant; tags: N-terminal GST; dsDNA, one strand shown
# T2 sequence: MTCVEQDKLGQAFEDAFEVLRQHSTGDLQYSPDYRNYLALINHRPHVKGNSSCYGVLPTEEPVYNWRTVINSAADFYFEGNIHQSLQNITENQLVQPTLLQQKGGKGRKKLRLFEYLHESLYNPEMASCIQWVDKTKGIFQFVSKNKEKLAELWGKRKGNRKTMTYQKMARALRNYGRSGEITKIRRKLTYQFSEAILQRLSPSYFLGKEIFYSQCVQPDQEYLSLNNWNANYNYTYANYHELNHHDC
# How it was run: as §1
# ELF4 = ELF4 (Homo sapiens, UniProt Q99607 1-663); conditions: protein: recombinant; tags: N-terminal GST; dsDNA, one strand shown
# How it was run: as §1
# ELK4 = target: T3, ELK4 (Homo sapiens, UniProt P28324-2 1-405); conditions: protein: recombinant; tags: N-terminal GST; dsDNA, one strand shown
# T3 sequence: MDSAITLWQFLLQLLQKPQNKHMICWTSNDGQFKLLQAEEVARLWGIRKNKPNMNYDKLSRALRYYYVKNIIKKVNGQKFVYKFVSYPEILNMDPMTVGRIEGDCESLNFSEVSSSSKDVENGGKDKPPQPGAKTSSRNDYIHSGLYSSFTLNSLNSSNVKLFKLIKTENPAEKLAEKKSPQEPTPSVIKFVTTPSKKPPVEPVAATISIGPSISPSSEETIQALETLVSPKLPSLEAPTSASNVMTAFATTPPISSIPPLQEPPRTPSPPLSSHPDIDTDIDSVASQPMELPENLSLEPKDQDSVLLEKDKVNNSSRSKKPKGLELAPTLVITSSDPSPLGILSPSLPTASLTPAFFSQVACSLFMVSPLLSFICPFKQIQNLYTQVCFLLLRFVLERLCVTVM
# How it was run: as §1
# ETV2 = target: T4, ETV2 (Homo sapiens, UniProt O00321 1-342); conditions: protein: recombinant; tags: N-terminal GST; dsDNA, one strand shown
# T4 sequence: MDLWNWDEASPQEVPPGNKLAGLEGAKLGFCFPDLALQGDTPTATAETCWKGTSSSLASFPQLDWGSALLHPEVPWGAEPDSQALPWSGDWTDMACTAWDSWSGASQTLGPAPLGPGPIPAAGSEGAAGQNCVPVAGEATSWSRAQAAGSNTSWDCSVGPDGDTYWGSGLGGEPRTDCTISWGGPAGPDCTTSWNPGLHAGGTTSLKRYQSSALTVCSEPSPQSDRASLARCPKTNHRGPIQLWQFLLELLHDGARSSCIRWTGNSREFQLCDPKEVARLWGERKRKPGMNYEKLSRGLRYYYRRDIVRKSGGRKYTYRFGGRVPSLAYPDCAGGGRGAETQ
# How it was run: as §1
# ELF3 = target: T5, ELF3 (Homo sapiens, UniProt P78545 1-371); conditions: protein: recombinant; tags: N-terminal GST; dsDNA, one strand shown
# T5 sequence: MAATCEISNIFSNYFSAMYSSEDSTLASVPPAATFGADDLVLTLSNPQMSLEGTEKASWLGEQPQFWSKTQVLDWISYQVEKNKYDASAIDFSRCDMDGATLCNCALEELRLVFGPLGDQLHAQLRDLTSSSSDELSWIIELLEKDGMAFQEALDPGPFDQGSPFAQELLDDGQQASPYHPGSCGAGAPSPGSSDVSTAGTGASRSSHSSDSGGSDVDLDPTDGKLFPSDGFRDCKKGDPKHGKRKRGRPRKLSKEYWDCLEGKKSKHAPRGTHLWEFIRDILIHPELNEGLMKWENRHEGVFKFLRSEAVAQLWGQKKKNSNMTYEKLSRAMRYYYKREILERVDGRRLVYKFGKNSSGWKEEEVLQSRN
# How it was run: as §1
# CRX = CRX (Homo sapiens, UniProt O43186 1-299); conditions: protein: recombinant; tags: N-terminal GST; dsDNA, one strand shown
# How it was run: as §1
# ETV1 = ETV1 (Homo sapiens, UniProt P50549 1-477); conditions: protein: recombinant; tags: N-terminal GST; dsDNA, one strand shown
# How it was run: as §1
# ERF = target: T6, ERF (Homo sapiens, UniProt P50548 1-548); conditions: protein: recombinant; tags: N-terminal GST; dsDNA, one strand shown
# T6 sequence: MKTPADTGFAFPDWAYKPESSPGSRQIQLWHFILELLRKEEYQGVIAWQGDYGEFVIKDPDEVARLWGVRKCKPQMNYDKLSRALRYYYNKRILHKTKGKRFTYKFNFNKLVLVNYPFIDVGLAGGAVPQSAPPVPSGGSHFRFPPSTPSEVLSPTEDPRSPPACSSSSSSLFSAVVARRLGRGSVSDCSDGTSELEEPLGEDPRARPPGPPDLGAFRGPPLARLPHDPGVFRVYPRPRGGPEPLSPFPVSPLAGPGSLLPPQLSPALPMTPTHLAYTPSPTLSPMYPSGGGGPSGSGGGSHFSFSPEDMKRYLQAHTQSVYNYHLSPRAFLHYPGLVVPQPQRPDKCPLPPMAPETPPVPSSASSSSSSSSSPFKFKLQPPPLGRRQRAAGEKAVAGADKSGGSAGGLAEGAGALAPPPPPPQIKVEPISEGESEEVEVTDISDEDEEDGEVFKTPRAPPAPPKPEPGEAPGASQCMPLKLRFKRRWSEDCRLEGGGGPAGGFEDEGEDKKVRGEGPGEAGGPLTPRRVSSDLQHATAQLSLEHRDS
# How it was run: as §1
# ETV3L = target: T7, ETV3L (Homo sapiens, UniProt Q6ZN32 1-361); conditions: protein: recombinant; tags: N-terminal GST; dsDNA, one strand shown
# T7 sequence: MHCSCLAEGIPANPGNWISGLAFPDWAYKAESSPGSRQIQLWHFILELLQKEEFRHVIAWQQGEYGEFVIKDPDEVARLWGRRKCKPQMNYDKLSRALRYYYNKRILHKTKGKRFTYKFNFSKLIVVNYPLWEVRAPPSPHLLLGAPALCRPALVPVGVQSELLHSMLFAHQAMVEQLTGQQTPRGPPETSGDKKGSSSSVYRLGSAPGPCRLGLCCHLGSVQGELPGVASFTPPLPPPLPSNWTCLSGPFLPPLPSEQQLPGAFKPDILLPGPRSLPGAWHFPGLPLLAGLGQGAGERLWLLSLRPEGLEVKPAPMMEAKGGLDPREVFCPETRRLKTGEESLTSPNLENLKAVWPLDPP
# How it was run: as §1
# ETS2 = target: T8, ETS2 (Homo sapiens, UniProt P15036 1-469); conditions: protein: recombinant; tags: N-terminal GST; dsDNA, one strand shown
# T8 sequence: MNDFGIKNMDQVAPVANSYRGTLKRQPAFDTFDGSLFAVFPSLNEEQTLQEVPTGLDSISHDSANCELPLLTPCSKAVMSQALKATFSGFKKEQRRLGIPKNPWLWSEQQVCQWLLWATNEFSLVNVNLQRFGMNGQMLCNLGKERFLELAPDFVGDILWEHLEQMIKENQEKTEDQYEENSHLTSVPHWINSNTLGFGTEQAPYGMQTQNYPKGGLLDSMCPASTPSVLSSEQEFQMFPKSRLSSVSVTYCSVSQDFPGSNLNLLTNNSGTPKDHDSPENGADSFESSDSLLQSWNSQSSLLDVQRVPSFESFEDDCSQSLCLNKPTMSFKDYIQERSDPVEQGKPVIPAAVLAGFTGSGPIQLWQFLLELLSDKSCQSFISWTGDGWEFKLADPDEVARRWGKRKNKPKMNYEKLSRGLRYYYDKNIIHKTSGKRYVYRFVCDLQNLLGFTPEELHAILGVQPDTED
# How it was run: as §1
# SPDEF = target: T9, SPDEF (Homo sapiens, UniProt O95238 1-335); conditions: protein: recombinant; tags: N-terminal GST; dsDNA, one strand shown
# T9 sequence: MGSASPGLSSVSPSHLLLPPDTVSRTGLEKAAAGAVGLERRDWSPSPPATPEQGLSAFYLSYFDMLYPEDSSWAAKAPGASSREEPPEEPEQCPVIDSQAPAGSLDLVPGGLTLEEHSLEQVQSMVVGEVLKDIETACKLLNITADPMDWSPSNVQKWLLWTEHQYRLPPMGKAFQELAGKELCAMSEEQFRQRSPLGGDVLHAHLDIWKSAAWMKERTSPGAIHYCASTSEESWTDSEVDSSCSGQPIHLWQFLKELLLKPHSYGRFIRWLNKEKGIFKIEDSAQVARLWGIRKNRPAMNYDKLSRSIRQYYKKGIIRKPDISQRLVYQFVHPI
# How it was run: as §1
# ETV7 = target: T10, ETV7 (Homo sapiens, UniProt Q9Y603 1-341); conditions: protein: recombinant; tags: N-terminal GST; dsDNA, one strand shown
# T10 sequence: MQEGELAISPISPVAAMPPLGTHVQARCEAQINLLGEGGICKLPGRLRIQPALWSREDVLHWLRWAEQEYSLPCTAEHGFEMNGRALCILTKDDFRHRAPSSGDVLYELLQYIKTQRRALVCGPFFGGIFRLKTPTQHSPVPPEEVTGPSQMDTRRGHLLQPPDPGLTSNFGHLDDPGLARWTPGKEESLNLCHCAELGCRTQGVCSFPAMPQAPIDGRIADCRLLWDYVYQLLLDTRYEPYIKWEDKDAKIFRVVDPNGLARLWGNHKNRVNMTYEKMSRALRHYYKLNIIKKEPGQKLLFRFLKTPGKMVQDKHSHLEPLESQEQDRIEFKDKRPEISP
# How it was run: as §1
# ELF5 = target: T11, ELF5 (Homo sapiens, UniProt Q9UKW6-2 1-255); conditions: protein: recombinant; tags: N-terminal GST; dsDNA, one strand shown
# T11 sequence: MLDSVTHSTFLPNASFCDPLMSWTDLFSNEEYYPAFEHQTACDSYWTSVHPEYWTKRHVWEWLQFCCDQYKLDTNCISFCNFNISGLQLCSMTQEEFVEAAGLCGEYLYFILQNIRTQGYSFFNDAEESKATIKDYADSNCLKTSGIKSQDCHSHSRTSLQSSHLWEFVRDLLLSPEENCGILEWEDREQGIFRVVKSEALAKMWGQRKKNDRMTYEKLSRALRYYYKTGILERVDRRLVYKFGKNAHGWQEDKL
# How it was run: as §1
# ETV3 = target: T12, ETV3 (Homo sapiens, UniProt P41162-2 1-143); conditions: protein: recombinant; tags: N-terminal GST; dsDNA, one strand shown
# T12 sequence: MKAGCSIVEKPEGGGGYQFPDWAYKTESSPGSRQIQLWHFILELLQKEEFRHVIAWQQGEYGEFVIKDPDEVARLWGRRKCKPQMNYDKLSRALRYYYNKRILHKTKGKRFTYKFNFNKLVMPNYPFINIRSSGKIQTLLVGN
# How it was run: as §1
# ETV6 = ETV6 (Homo sapiens, UniProt P41212 1-452); conditions: protein: recombinant; tags: N-terminal GST; dsDNA, one strand shown
# How it was run: as §1
# Chain of ETV6 (P41212 whole entry): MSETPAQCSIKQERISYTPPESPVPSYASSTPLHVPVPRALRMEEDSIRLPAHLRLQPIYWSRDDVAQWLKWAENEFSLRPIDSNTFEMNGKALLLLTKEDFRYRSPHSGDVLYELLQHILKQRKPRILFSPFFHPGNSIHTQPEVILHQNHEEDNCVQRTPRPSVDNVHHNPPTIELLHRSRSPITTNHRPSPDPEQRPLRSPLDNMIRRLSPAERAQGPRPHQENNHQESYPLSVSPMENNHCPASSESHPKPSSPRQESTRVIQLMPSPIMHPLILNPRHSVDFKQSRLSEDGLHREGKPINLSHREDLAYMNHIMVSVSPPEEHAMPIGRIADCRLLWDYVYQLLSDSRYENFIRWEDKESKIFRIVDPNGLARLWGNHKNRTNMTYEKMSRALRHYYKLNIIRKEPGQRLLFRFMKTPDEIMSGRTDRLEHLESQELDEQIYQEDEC
# Chain of ETV1 (P50549 whole entry): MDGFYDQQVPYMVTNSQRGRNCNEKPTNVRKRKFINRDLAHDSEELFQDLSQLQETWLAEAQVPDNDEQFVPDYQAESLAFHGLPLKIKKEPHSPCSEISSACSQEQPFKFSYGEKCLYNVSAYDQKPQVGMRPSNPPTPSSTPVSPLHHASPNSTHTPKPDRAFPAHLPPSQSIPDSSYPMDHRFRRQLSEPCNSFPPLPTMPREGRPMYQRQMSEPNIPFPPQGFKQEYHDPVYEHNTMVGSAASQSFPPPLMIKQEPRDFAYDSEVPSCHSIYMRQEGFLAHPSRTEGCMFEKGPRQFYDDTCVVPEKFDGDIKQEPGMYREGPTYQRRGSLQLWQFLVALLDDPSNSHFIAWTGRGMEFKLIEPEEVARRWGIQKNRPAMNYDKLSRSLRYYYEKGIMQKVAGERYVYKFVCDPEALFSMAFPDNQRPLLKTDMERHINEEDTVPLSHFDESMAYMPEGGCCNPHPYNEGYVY
# Chain of CRX (O43186 whole entry): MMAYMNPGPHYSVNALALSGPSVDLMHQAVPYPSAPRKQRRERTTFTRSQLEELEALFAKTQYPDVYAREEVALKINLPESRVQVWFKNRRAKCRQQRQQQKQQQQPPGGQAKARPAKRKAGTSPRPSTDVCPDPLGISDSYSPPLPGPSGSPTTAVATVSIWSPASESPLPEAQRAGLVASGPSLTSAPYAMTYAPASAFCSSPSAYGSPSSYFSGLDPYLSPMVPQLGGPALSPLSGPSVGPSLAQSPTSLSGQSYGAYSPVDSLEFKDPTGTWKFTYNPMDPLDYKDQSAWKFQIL
# Chain of ELF4 (Q99607 whole entry): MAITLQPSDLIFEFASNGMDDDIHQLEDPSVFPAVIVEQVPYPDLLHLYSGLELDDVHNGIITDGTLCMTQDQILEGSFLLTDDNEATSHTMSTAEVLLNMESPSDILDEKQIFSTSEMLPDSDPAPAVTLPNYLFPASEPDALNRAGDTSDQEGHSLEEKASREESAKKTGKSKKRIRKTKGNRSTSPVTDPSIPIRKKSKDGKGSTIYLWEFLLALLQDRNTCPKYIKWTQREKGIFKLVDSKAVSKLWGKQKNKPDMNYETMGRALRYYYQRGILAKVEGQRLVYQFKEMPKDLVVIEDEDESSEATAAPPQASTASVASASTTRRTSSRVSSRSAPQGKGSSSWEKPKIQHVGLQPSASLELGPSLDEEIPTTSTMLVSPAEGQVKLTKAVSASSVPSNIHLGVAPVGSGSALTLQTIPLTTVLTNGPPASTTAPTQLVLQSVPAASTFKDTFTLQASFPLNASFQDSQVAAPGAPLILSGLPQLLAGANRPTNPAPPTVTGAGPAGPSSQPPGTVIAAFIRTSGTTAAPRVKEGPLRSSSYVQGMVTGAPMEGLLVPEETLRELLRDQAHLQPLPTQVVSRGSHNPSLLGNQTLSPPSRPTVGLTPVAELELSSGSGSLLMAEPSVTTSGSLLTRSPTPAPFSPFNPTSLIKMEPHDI
# Chain of HSF1 (Q00613 whole entry): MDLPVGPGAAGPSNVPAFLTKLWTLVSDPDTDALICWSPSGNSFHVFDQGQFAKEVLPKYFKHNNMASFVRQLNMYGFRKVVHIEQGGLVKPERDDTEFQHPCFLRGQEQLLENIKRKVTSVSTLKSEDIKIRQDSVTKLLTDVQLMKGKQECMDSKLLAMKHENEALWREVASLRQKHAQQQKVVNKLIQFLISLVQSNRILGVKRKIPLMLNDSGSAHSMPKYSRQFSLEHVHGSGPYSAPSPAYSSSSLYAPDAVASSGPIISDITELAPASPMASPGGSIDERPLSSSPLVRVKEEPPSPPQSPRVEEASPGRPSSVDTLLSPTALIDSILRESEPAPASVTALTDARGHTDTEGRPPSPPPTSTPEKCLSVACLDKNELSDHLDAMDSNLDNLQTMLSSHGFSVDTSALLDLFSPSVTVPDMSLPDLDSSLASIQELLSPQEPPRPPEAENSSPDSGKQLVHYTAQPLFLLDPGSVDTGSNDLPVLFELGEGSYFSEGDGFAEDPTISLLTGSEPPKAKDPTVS
# Chain of ETV5 (P41161 whole entry): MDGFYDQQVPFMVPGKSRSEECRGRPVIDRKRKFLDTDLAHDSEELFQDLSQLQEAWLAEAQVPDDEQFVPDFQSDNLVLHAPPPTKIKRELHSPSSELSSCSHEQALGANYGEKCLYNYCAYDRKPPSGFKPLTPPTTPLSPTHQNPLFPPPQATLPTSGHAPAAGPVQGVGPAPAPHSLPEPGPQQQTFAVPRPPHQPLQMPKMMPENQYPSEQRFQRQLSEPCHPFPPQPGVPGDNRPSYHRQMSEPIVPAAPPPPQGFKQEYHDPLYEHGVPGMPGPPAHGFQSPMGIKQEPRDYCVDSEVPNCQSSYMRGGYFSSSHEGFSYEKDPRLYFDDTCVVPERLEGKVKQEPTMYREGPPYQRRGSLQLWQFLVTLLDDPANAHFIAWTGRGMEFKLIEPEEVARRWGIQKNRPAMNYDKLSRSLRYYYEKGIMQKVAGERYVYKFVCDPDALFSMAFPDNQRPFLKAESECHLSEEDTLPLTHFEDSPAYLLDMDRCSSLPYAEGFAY
sequence,measurement,setting,value
TCTAAC,binding signal,FEV,"1.23 fold enrichment (6-mer frequency, TF over GST control)"
same,binding signal,ETV5,"1.21 fold enrichment (6-mer frequency, TF over GST control)"
same,binding signal,HSF1,"1.25 fold enrichment (6-mer frequency, TF over GST control)"
same,binding signal,SPIC,"1.07 fold enrichment (6-mer frequency, TF over GST control)"
same,binding signal,ELF4,"1.22 fold enrichment (6-mer frequency, TF over GST control)"
same,binding signal,ELK4,"1.2 fold enrichment (6-mer frequency, TF over GST control)"
same,binding signal,ETV2,"1.12 fold enrichment (6-mer frequency, TF over GST control)"
same,binding signal,ELF3,"1.23 fold enrichment (6-mer frequency, TF over GST control)"
same,binding signal,CRX,"1.24 fold enrichment (6-mer frequency, TF over GST control)"
same,binding signal,ETV1,"1.16 fold enrichment (6-mer frequency, TF over GST control)"
same,binding signal,ERF,"1.22 fold enrichment (6-mer frequency, TF over GST control)"
same,binding signal,ETV3L,"1.19 fold enrichment (6-mer frequency, TF over GST control)"
same,binding signal,ETS2,"1.19 fold enrichment (6-mer frequency, TF over GST control)"
same,binding signal,SPDEF,"1.14 fold enrichment (6-mer frequency, TF over GST control)"
same,binding signal,ETV7,"1.29 fold enrichment (6-mer frequency, TF over GST control)"
same,binding signal,ELF5,"1.15 fold enrichment (6-mer frequency, TF over GST control)"
same,binding signal,ETV3,"1.18 fold enrichment (6-mer frequency, TF over GST control)"
same,binding signal,ETV6,"1.22 fold enrichment (6-mer frequency, TF over GST control)"
